According to the supplement of paper PMC10338343:
± gives the standard deviation. Over roughly 8,200 sequences, “pre-steady-state target cleavage rate” has its median near 0.024; the highest 2% begin near 1.3. This excerpt belongs to a sample that is enriched for the highest values.

Tested on: MIWI (PIWIL1) piRISC loaded with L1MC piRNA (30 nt)
Assay: pre-steady-state target cleavage rate (min^-1); MIWI and MILI are mouse PIWI proteins and EfPiwi is from a freshwater sponge; tags in brackets are library labels; higher = faster piRNA-guided slicing of the target
Details: guide: L1MC piRNA 5'p-UAACUAAAUACUAUGCAAGCUGUAGGUCCU
Summary of the method: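 The method was Cleave-'n-Seq, in which uncleaved targets from a transcribed, DNA-blocked target RNA library were sequenced after exposure to active affinity-purified piRISC carrying one synthetic guide, with or without GTSF1 partner protein. Reactions contained 0.1 nM library, 1 nM piRISC and, where present, 500 nM GTSF1 in HEPES–potassium acetate buffer at 33 °C for 0–8 or 0–960 min. Reads were normalised to depth and to weakly complementary targets, three trials were pooled, and k3 was capped at 0.0001 min^-1. The pre-steady-state cleavage rate came from a burst-and-steady-state fit.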

[1] = auxiliary factor: 500 nM mouse GTSF1
[2] = auxiliary factor: none (no GTSF1)

| Sequence | pre-steady-state target cleavage rate [1] | pre-steady-state target cleavage rate [2] |
| --- | --- | --- |
| UCCAACUACAGCUUGCAUAGUAUUUAGUUA | 0.646 ± 0.038 | 0.0478 ± 0.0076 |
| UCCUGGUACACGUUGCAUAGUAUUUUCAAA | 0.0245 ± 0.013 |  |
| UCCUGGAUCAGCAUUGCAUAGUAUUUAGUUA | 0.875 ± 0.036 | 0.0165 ± 0.0047 |
| AGGACCUACAGCUAGGAUAGUAUUUAGUUA | 1.09 ± 0.06 | 0.0102 ± 0.0018 |
| UCGACCUACAGCUUGCAUUGUAUUUACUUA | 0.49 ± 0.028 | 0.0226 ± 0.0052 |
| UCCUGCUACUGCUUGCUUAGUAUUUAGUUA | 0.49 ± 0.039 | 0.0208 ± 0.003 |
| UCGACCUACAGCUUGCAUAGUAUUAUGUAA | 0.228 ± 0.057 |  |
| UCGACCUACAGCUUGCUUAGUAUAUAGUUA | 0.879 ± 0.063 | 0.0168 ± 0.004 |
| AGGAACUACAGCUUGCAUAGUAUUUAGUUA | 1.3 ± 0.041 | 0.0918 ± 0.016 |
| UCCUGGAUGUGCUUGCAUAGUAAUUUGUUA | 0.0171 ± 0.0079 | 0.00536 ± 0.0029 |
| UCGAGGUACAGCUUGCAUAGUAUUUAGUUA | 1.04 ± 0.066 | 0.0604 ± 0.0095 |
| UCCUGGAUGAGCUUGCAUAGUAUAUACAAA | 0.00918 ± 0.0054 |  |
| AGGACCUACAGCAACCAUAGUAUUUAGUUA | 0.426 ± 0.039 |  |
| AGGAGCUUCAGCUUGCAUAGUAUUUAGUUA | 1.48 ± 0.047 | 0.0864 ± 0.015 |
| AGGACCUACAGUUGCAUAGUAUUUAGUUA | 0.988 ± 0.07 | 0.0102 ± 0.0034 |
| UCGUCCUACAGCUUGCAUAGUAUUUAGUAA | 0.82 ± 0.037 | 0.0372 ± 0.0076 |
| AGGACCUACAGGAAGCAUAGUAUUUAGUUA | 0.977 ± 0.08 | 0.0104 ± 0.0029 |
| UCCUGCAUACAGCUUGCAUAGUAUUUAGUUA | 1.63 ± 0.12 | 0.0686 ± 0.013 |
| UGGACCUACAGCUAGCAUAGUAUUUAGUAA | 1.08 ± 0.065 | 0.016 ± 0.0033 |
| UGGACGAUCAGCUUGCAUAGUAUUUAGUAA | 0.953 ± 0.064 | 0.0656 ± 0.013 |
| UCCUGGAUGUGCAUGCAUAGUAUUUAGUUA | 0.13 ± 0.014 | 0.00793 ± 0.0025 |

| Sequence | pre-steady-state target cleavage rate [1] | pre-steady-state target cleavage rate [2] |
| --- | --- | --- |
| AGGACCAACAGCUUGCAUAGUAUUUAGAAA | 0.624 ± 0.071 | 0.033 ± 0.012 |
| UCGACCUACGAGCUUGCAUAGUAUUUAGUUA | 0.737 ± 0.077 | 0.0529 ± 0.011 |
| AGGACCUACAGCUUGCAAAGUAUUUAGUUA | 1.26 ± 0.053 | 0.0478 ± 0.0089 |
| UCCUCCUACAGCUUGCAUUGUAUUUAGUUA | 0.952 ± 0.034 | 0.0245 ± 0.0055 |
| UCCACCUACAGCUUGCAUAGUAAAUACAAA | 0.155 ± 0.037 |  |
| UCCUCCUACAGCUUGCAAAGUAUUUACAAA | 0.267 ± 0.036 | 0.00344 ± 0.0031 |
| UGGAGCUACAGCUUGCAUAGUAUUUUGUUA | 0.992 ± 0.05 | 0.0525 ± 0.0077 |
| AGGUACCUACAGCUUGCAUAGUAUUUAGUUA | 1.35 ± 0.21 | 0.481 ± 0.15 |
| AGGUCCUACAGCUUGCAUAGUAUUUAGUUA | 1.43 ± 0.054 | 0.111 ± 0.019 |
| UCCUGGAUCAGCUAUGCAUAGUAUUUAGUUA | 1.04 ± 0.073 | 0.0161 ± 0.0043 |
| UCCUGGAUGUCCUUGCAUACUAUUUAGUUA | 0.0164 ± 0.0047 | 0.00616 ± 0.0016 |
| UCGACCUACAGCUUGCAUAGUAUUAGUUA | 0.346 ± 0.053 |  |
| UGGACCUACAGCUUGCUAGUAUUUAGUUA | 0.0515 ± 0.013 | 0.00386 ± 0.0022 |
| UCCUCCUACAGCUUGCAUUGUAUUAAGUUA | 0.309 ± 0.026 | 0.00813 ± 0.0024 |
| UGGACCUACAGCAAGCAUAGUAUUUAGUUA | 1.34 ± 0.1 | 0.00929 ± 0.0027 |
| UGCACCUACAGCUUGCAUAGUAUUUAGUUA | 1.22 ± 0.11 | 0.0865 ± 0.017 |
| AGGACCUACAGCUUGCAUAGUAAAAACAAA | 0.268 ± 0.068 |  |
| UCCUGGAUGAGCUAGCAUAGUAUUUAGAAA | 0.124 ± 0.029 |  |
| UGGACCUACAGCAUCCAUAGUAUUUAGUUA | 0.102 ± 0.017 | 0.00273 ± 0.002 |
| UCCUGGUCCAGCUUGCAUAGUAUUUAGUUA | 0.717 ± 0.055 | 0.0383 ± 0.0079 |
| UCGACCUACUGCUUGGAUAGUAUUUAGUUA | 1.67 ± 0.068 | 0.0575 ± 0.0089 |

| Sequence | pre-steady-state target cleavage rate [1] | pre-steady-state target cleavage rate [2] |
| --- | --- | --- |
| ACGACCUUCAGCUUGCAUAGUAUUUAGUUA | 1.45 ± 0.042 | 0.0921 ± 0.015 |
| AGCACCUAGAGCUUGCAUAGUAUUUAGUUA | 1.47 ± 0.37 | 0.00468 ± 0.0035 |
| UCCUGGAUGUCGUAGCAUAGUAUUUAGUUA | 0.0153 ± 0.005 |  |
| UCCUGGAUGAGCUUGCAUACUAUUUAGAUA | 0.0538 ± 0.017 | 0.00863 ± 0.0041 |
| UGGACCUACAGCUACCAUAGUAUUUAGUUA | 0.493 ± 0.043 | 0.00241 ± 0.0021 |
| UGGACCAUGAGCUUGCAUAGUAUUUAGUAA | 0.675 ± 0.045 | 0.0285 ± 0.0075 |
| UCCUGGAACAGCUUGGAUAGUAUUUACUUA | 0.0518 ± 0.0087 | 0.0182 ± 0.0036 |
| AGGACCUACAGCUUGCAAAGUAUAUAGUUA | 0.667 ± 0.049 | 0.0238 ± 0.0054 |
| UCCAGGAACAGCUUGCAUAGUAUUUACAAA | 0.328 ± 0.041 | 0.00665 ± 0.0019 |
| UCGACCUACAGCUUGGAUAGUAUUUAGUAA | 0.859 ± 0.043 | 0.0299 ± 0.0054 |
| UCCUGGAUCAGCUUGCUUAGUUUUUAGUUA | 0.0882 ± 0.01 | 0.0125 ± 0.0034 |
| ACGACCUACUGCUUGCAUAGUAUUUAGUUA | 1.51 ± 0.054 | 0.0792 ± 0.013 |
| UGGACCUACAGCUUGCAUAGUAUUAAGAUA | 0.174 ± 0.028 | 0.00558 ± 0.0024 |
| UGGACCAACAGCUUGCAUAGUAUUUACUUA | 0.299 ± 0.018 | 0.0367 ± 0.0063 |
| UCCUGGAUCAGCUUGCAUAGAAUUUAGUUA | 0.258 ± 0.028 | 0.0291 ± 0.0088 |
| UGGACCUACUGCUUGCAAAGUAUUUAGUUA | 1.23 ± 0.059 | 0.0383 ± 0.0078 |
| UGGACCUACAUGCUUGCAUAGUAUUUAGUUA | 0.925 ± 0.054 | 0.0601 ± 0.013 |
| UCGACCUACACCUUGCAUAGUAUUUAGUUA | 1.15 ± 0.046 | 0.0525 ± 0.008 |
| UCCUCCUACAGCUUGGUUAGUAUUUAGUAA | 0.523 ± 0.043 | 0.00502 ± 0.0015 |
| UGGACCUACUGCUUGCUUAGUAUUUAGUUA | 1.4 ± 0.081 | 0.0402 ± 0.0083 |
